# Reference: PubChem BioAssay (NCATS)
# Values joined by “and” are separate entries in the source; they are usually repeats but may differ in a detail not shown here. Equal values may be shown once. Results filed as inconclusive are left out. Active and inactive are the calls of the source. The call rests on the fitted dose curve; in most records, active means well fitted inhibition curve with a large enough effect; inconclusive means small, poorly fitted or top-dose-only effect; inactive means flat fitted curve, though single readings scatter.
# Assay: Primary qHTS for inhibitors of nuclear receptor binding SET domain protein 2 (NSD2) in an isogenic RCH-ACV NSD2 p.E1099K mutant (9B) (AID 1645876); further: nearly all actives have a fitted effect of over 70% in size
# Settings: RCH-ACV (leukaemia line) NSD2 E1099K (9B) viability, CellTiter-Glo, 72 h; series mostly up to 44.9 µM; activity change, negative = viability loss: at the top concentration
# On the % scale 0 is the no-effect control and ±100 the full control effect; potency means the concentration at half of the fitted maximal effect.
SMILES,"activity change, negative = viability loss",Potency,outcome
O=C(Oc1ccccc1)c1cccc(C(=O)Oc2ccccc2)c1,7% [at 91.9 µM] (inactive),,
CCCC(CCC)(C(=O)OCC)C(=O)OCC,-11.9% (inactive),,
CC(NC(CCc1ccccc1)C(=O)O)C(=O)N1C(=O)N(C)CC1C(=O)O (configuration not stated),1.25% (inactive),,
CN1Cc2cc(C(=O)N3CCC(C4CCNCC4)CC3)ccc2NC(CC(=O)O)C1=O (configuration not stated),6.76% (inactive),,
CCc1cccc2c(CCO)c[nH]c12,-8.07% (inactive),,
OC1(c2ccc(Cl)c(C(F)(F)F)c2)CCN(CCCC(c2ccc(F)cc2)c2ccc(F)cc2)CC1,,4.22 µM (active) and 3.25 µM (active),
NS(=O)(=O)c1cc2c(cc1Cl)CN(C1CCCCC1)C2=O,-16.6% (inactive),,
CCC1(c2cnc[nH]2)Cc2ccccc2C1,-19.1% (inactive),,
C[C@H](CN1CCCC1)C(=O)c1ccc(C(F)(F)F)cc1,,11.9 µM (active),
Nc1ncnc2c1ncn2Cc1c(F)cccc1Cl,-1.44% (inactive),,
CC(C)C(=O)Nc1cccc(C(F)(F)F)c1,-23.5% (inactive),,
CCc1cc2cc(OC)c(OC)cc2c(Cc2ccccc2)n1,,23.7 µM (active),
CC(C)(C)C1CCC(CC2=C(O)c3ccccc3C(=O)C2=O)CC1 (configuration not stated),,7.5 µM (active),
COc1ccc(/C(C)=C/C(=O)O)c(OC)c1,,,inactive
CN=C(N)NC(=O)Nc1c(C)cccc1C,,,inactive
CCOC(=O)CN1CCCC1=O,8.48% (inactive),,
COc1ccc2c(c1)CCCC2=O,3.53% (inactive),,
CCN(CC)CCN,7.48% (inactive),,
C[C@@H](C1=C(CCN(C)C)Cc2ccccc21)c1ccccn1,-20.7% (inactive),,

SMILES,"activity change, negative = viability loss",Potency,outcome
Oc1ccccc1-c1nnco1,2.44% (inactive),,
CCCCCCn1c(=O)c2c(ncn2C)n(C)c1=O,4.89% (inactive),,
COc1cc2c(cc1OC)CN(C(=O)[C@H](C)N[C@@H](CCc1ccccc1)C(=O)O)[C@H](C(=O)O)C2,8.34% (inactive),,
COC(=O)c1c(Cl)c(Cl)c(C(=O)OC)c(Cl)c1Cl,-3.06% [at 91.9 µM] (inactive),,
CN1CCN(N)CC1,-8.4% (inactive),,
O=C(O)C1CCC1,,,inactive
Cc1cc(=O)oc2cc(O[C@@H]3SC[C@@H](O)[C@H](O)[C@H]3O)ccc12,4.05% (inactive),,
CC[N+](CC)(CC)CCOC(=O)C(C1CCCC1)C1CCCC1,,21.1 µM (active),
O=C1CCCc2c(O)cccc21,-16.4% (inactive),,
CCCCC(CC)COC(=O)c1ccccc1C(=O)O (configuration not stated),-9.16% [at 91.9 µM] (inactive),,
Cc1[nH]cnc1-c1ccc(Cl)cc1,-0.676% (inactive),,
COc1ccccc1N1CCN(CC(O)COc2cc(OC)c(OC)c(OC)c2)CC1 (configuration not stated),,,inactive
CO/N=C(\C(=O)O)c1csc(NC(=O)CCl)n1,,,inactive
CCCC(=O)O[C@]1(C(=O)COC(=O)CC)CC[C@H]2[C@@H]3CCC4=CC(=O)CC[C@]4(C)[C@H]3[C@@H](O)C[C@@]21C,-21.4% [at 17.3 µM] (inactive),,
COC(=O)c1cc(Cl)ccc1OC,-8.45% (inactive),,
COc1ccccc1OCC1CNC(=O)O1 (configuration not stated),9.41% (inactive),,
Cc1ccc(-c2ccccc2C#N)cc1,-21.6% (inactive),,
CC(C)(C)c1ccc(O)c(O)c1,,2.17 µM (active),
